Test results as given in PubChem BioAssay (NCI).
About 83,000 compounds went through this panel and 20% of them were active in at least one assay; those are over-represented in the sample as a whole.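 Testing used 96-well plates and a 48-hour single-concentration exposure. Example: -40 means 40% of the starting cells died.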 A number with no mark means an inactive call. The source made the active and inactive calls. How the source made its calls: active means growth percent below 10; inactive means the rest.

How the values were obtained:
Assay in all cases: NCI-60 one-dose screen, 48 h (100 = growth as untreated, 0 = no growth, -100 = all killed)
Conditions in all cases: 10 µM unless noted
NCI-H23 lung = system: NCI-H23 lung
NCI-H226 lung = system: NCI-H226 lung
NCI-H322M lung = system: NCI-H322M lung
HOP-62 NSCLC = system: HOP-62 NSCLC
NCI-H460 lung = system: NCI-H460 lung
HOP-92 NSCLC = system: HOP-92 NSCLC
NCI-H522 lung = system: NCI-H522 lung
A549/ATCC NSCLC = system: A549/ATCC NSCLC
786-0 renal = system: 786-0 renal
COLO 205 colon = system: COLO 205 colon
DU-145 prostate = system: DU-145 prostate
K-562 leukemia = system: K-562 leukemia
MALME-3M melanoma = system: MALME-3M melanoma
MDA-MB-231 breast = system: MDA-MB-231 breast
RXF 393 renal = system: RXF 393 renal
SF-268 CNS = system: SF-268 CNS
SF-539 CNS = system: SF-539 CNS
UACC-257 melanoma = system: UACC-257 melanoma
M14 melanoma = system: M14 melanoma
SF-295 CNS = system: SF-295 CNS

What does the source list for O=C(c1ccccc1)C(CN1CCOCC1)c1ccccc1 (stereo unspecified)?
growth (NCI-H23 lung): 65.3%; growth (NCI-H226 lung): 40.1%; growth (NCI-H322M lung): 84.7%; growth (HOP-62 NSCLC): 81%; growth (NCI-H460 lung): 79.4%; growth (HOP-92 NSCLC): 40.5%; growth (NCI-H522 lung): -51.3% (active); growth (A549/ATCC NSCLC): 95.3%; growth (786-0 renal): 31%; growth (COLO 205 colon): 25.5%; growth (DU-145 prostate): 28.9%; growth (K-562 leukemia): 7.04% (active); growth (MALME-3M melanoma): -3.82% (active); growth (MDA-MB-231 breast): 33.2%; growth (RXF 393 renal): 25.9%; growth (SF-268 CNS): 27%; growth (SF-539 CNS): 37.3%; growth (UACC-257 melanoma): 51.5%; growth (M14 melanoma): 27.8%

For Cc1nnc2nc(N)[nH]n2c1=O, which growth (NCI-H23 lung) is on record?
Its growth is 103%.

And the growth (NCI-H226 lung)?
Its growth is 111%.

What about the growth (NCI-H322M lung) of the same compound?
The growth was 105%.

And the growth (HOP-62 NSCLC)?
Its growth is 109%.

What about the growth (NCI-H460 lung) of the same compound?
Its growth is 113%.

What about the growth (HOP-92 NSCLC) of the same compound?
Its growth is 66.5%.

What about the growth (NCI-H522 lung) of the same compound?
The growth was 92.8%.

And the growth (A549/ATCC NSCLC)?
The growth was 99%.

And the growth (786-0 renal)?
The growth was 98.8%.

And the growth (COLO 205 colon)?
Its growth is 121%.

And the growth (DU-145 prostate)?
The growth was 104%.

What about the growth (K-562 leukemia) of the same compound?
The growth was 101%.

What about the growth (MALME-3M melanoma) of the same compound?
The growth was 93.9%.

And the growth (MDA-MB-231 breast)?
The growth was 129%.

What about the growth (RXF 393 renal) of the same compound?
Its growth is 117%.

And the growth (SF-268 CNS)?
The growth was 103%.

And the growth (SF-539 CNS)?
The growth was 114%.

What about the growth (UACC-257 melanoma) of the same compound?
Its growth is 98.5%.

What about the growth (M14 melanoma) of the same compound?
The growth was 99.2%.

OCC12CCCC(CO)(COC1)C2O (stereo unspecified) was tested. Which growth (NCI-H23 lung) did it give?
Its growth is 97%.

What about the growth (NCI-H226 lung) of the same compound?
Its growth is 99.8%.

And the growth (NCI-H322M lung)?
Its growth is 115%.

What about the growth (HOP-62 NSCLC) of the same compound?
Its growth is 106%.

And the growth (NCI-H460 lung)?
The growth was 100%.

And the growth (HOP-92 NSCLC)?
The growth was 30.9%.

What about the growth (NCI-H522 lung) of the same compound?
The growth was 111%.

What about the growth (A549/ATCC NSCLC) of the same compound?
Its growth is 101%.

And the growth (786-0 renal)?
The growth was 112%.

And the growth (COLO 205 colon)?
Its growth is 107%.

And the growth (DU-145 prostate)?
The growth was 127%.

And the growth (K-562 leukemia)?
The growth was 120%.

And the growth (MALME-3M melanoma)?
The growth was 114%.

And the growth (MDA-MB-231 breast)?
The growth was 94.3%.

What about the growth (RXF 393 renal) of the same compound?
The growth was 121%.

And the growth (SF-268 CNS)?
Its growth is 113%.

What about the growth (SF-539 CNS) of the same compound?
The growth was 105%.

What about the growth (UACC-257 melanoma) of the same compound?
Its growth is 100%.

What about the growth (M14 melanoma) of the same compound?
The growth was 97.6%.

With COc1cc(C(=O)/C=C/c2cc(-c3ccc4c(c3)OCO4)n[nH]2)cc(OC)c1OC as the compound, how does the growth (NCI-H23 lung) read?
Its growth is 24.5%.

What about the growth (NCI-H226 lung) of the same compound?
The growth was 38.1%.

What about the growth (NCI-H322M lung) of the same compound?
The growth was 19.3%.

And the growth (HOP-62 NSCLC)?
The growth was -22.7% (active).

And the growth (NCI-H460 lung)?
The growth was -55.2% (active).

And the growth (HOP-92 NSCLC)?
The growth was 73%.

What about the growth (NCI-H522 lung) of the same compound?
The growth was 17.4%.

What about the growth (A549/ATCC NSCLC) of the same compound?
The growth was 28.8%.

And the growth (786-0 renal)?
Its growth is 12.8%.

And the growth (COLO 205 colon)?
Its growth is 32.3%.

And the growth (DU-145 prostate)?
Its growth is 0.359% (active).

What about the growth (K-562 leukemia) of the same compound?
Its growth is -17% (active).

And the growth (MALME-3M melanoma)?
The growth was 68.5%.

What about the growth (MDA-MB-231 breast) of the same compound?
The growth was 30.6%.

What about the growth (RXF 393 renal) of the same compound?
Its growth is 1.1% (active).

And the growth (SF-268 CNS)?
The growth was -8.16% (active).

What about the growth (SF-539 CNS) of the same compound?
The growth was -51.9% (active).

What about the growth (UACC-257 melanoma) of the same compound?
The growth was 76.5%.

And the growth (M14 melanoma)?
Its growth is 81.4%.

What does the source list for COc1ccc2nc(-c3c(-c4ccccc4)nc4ncccn34)[nH]c2c1?
growth (NCI-H23 lung): 105%; growth (NCI-H226 lung): 106%; growth (NCI-H322M lung): 105%; growth (HOP-62 NSCLC): 108%; growth (NCI-H460 lung): 106%; growth (HOP-92 NSCLC): 111%; growth (NCI-H522 lung): 88.7%; growth (A549/ATCC NSCLC): 97.8%; growth (786-0 renal): 103%; growth (COLO 205 colon): 108%; growth (DU-145 prostate): 115%; growth (K-562 leukemia): 101%; growth (MALME-3M melanoma): 112%; growth (MDA-MB-231 breast): 99.3%; growth (RXF 393 renal): 104%; growth (SF-268 CNS): 109%; growth (SF-539 CNS): 100%; growth (UACC-257 melanoma): 105%; growth (M14 melanoma): 107%

Which growth (NCI-H23 lung) does the source give for CC(=O)O[C@H]1CC[C@@]2(C)[C@@H](CC[C@@H]3[C@@H]2CC(=O)[C@@]2(C)[C@H]3C[C@@H](C3CCCC3=O)[C@@H]2C(C)=O)C1 (stereo partly specified) here?
The growth was 107%.

What about the growth (NCI-H226 lung) of the same compound?
Its growth is 112%.

What about the growth (NCI-H322M lung) of the same compound?
The growth was 106%.

What about the growth (HOP-62 NSCLC) of the same compound?
Its growth is 100%.

And the growth (NCI-H460 lung)?
The growth was 111%.

And the growth (HOP-92 NSCLC)?
Its growth is 93.1%.

And the growth (NCI-H522 lung)?
Its growth is 82.5%.

And the growth (A549/ATCC NSCLC)?
The growth was 101%.

What about the growth (786-0 renal) of the same compound?
Its growth is 105%.

What about the growth (COLO 205 colon) of the same compound?
The growth was 116%.

And the growth (DU-145 prostate)?
Its growth is 117%.

What about the growth (K-562 leukemia) of the same compound?
Its growth is 105%.

What about the growth (MDA-MB-231 breast) of the same compound?
Its growth is 98.8%.

What about the growth (RXF 393 renal) of the same compound?
Its growth is 132%.

And the growth (SF-268 CNS)?
Its growth is 112%.

And the growth (SF-295 CNS)?
The growth was 112%.

What about the growth (SF-539 CNS) of the same compound?
Its growth is 105%.

What about the growth (UACC-257 melanoma) of the same compound?
The growth was 109%.

Which growth (NCI-H23 lung) does the source give for COc1ccc2[nH]cc(-c3nc(-c4c[nH]c5ncccc45)cs3)c2c1 here?
Its growth is 48.3%.

And the growth (NCI-H226 lung)?
The growth was 53.2%.

What about the growth (NCI-H322M lung) of the same compound?
The growth was 44.5%.

And the growth (HOP-62 NSCLC)?
Its growth is 53.5%.

And the growth (NCI-H460 lung)?
Its growth is 21.8%.

What about the growth (HOP-92 NSCLC) of the same compound?
Its growth is 25.9%.

What about the growth (NCI-H522 lung) of the same compound?
The growth was 31.3%.

What about the growth (A549/ATCC NSCLC) of the same compound?
The growth was 22.4%.

And the growth (786-0 renal)?
Its growth is 16.2%.

And the growth (COLO 205 colon)?
The growth was -10.2% (active).

And the growth (DU-145 prostate)?
The growth was 47.1%.

What about the growth (K-562 leukemia) of the same compound?
The growth was 18.3%.

What about the growth (MDA-MB-231 breast) of the same compound?
Its growth is 39.1%.

What about the growth (RXF 393 renal) of the same compound?
Its growth is 1.36% (active).

What about the growth (SF-268 CNS) of the same compound?
The growth was 58.8%.

What about the growth (SF-295 CNS) of the same compound?
The growth was 10.6%.

And the growth (SF-539 CNS)?
Its growth is 25.2%.

What about the growth (UACC-257 melanoma) of the same compound?
The growth was -57% (active).

And the growth (M14 melanoma)?
The growth was 16.1%.

For C/C(=N\NC(=O)C(C)SC(C)C(=O)N/N=C(\C)c1cccnc1)c1cccnc1 (stereo unspecified), which growth (NCI-H23 lung) is on record?
Its growth is 103%.

What about the growth (NCI-H226 lung) of the same compound?
Its growth is 106%.

What about the growth (NCI-H322M lung) of the same compound?
Its growth is 104%.

What about the growth (HOP-62 NSCLC) of the same compound?
The growth was 106%.

And the growth (NCI-H460 lung)?
Its growth is 104%.

And the growth (HOP-92 NSCLC)?
Its growth is 114%.

And the growth (NCI-H522 lung)?
The growth was 77.4%.

What about the growth (A549/ATCC NSCLC) of the same compound?
Its growth is 108%.

And the growth (786-0 renal)?
Its growth is 115%.

And the growth (COLO 205 colon)?
Its growth is 107%.

What about the growth (DU-145 prostate) of the same compound?
The growth was 111%.

What about the growth (K-562 leukemia) of the same compound?
Its growth is 91.9%.

And the growth (MDA-MB-231 breast)?
The growth was 109%.

And the growth (RXF 393 renal)?
Its growth is 130%.

And the growth (SF-268 CNS)?
The growth was 108%.

And the growth (SF-295 CNS)?
The growth was 116%.

What about the growth (SF-539 CNS) of the same compound?
The growth was 104%.

What about the growth (UACC-257 melanoma) of the same compound?
The growth was 113%.

And the growth (M14 melanoma)?
The growth was 111%.
